Bioassay records (PubChem BioAssay)
ADAM17 inh: ADAM17 inhibitors, primary screen, biochemical, QFRET; 0.83% of 370,000 active; inhibition, % at 6.95 µM; Disintegrin and metalloproteinase domain-containing protein 17 (Homo sapiens), P78536; recombinant ADAM17, EDANS/DABCYL FRET peptide cleavage;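 active = inhibition above the mean of compounds lying between control limits plus 3 SD, set per campaign, cut at about 8.5% in these data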;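 also: 0% = DMSO-only wells as the low control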
Target sequence (P78536 215-824 limits assumed): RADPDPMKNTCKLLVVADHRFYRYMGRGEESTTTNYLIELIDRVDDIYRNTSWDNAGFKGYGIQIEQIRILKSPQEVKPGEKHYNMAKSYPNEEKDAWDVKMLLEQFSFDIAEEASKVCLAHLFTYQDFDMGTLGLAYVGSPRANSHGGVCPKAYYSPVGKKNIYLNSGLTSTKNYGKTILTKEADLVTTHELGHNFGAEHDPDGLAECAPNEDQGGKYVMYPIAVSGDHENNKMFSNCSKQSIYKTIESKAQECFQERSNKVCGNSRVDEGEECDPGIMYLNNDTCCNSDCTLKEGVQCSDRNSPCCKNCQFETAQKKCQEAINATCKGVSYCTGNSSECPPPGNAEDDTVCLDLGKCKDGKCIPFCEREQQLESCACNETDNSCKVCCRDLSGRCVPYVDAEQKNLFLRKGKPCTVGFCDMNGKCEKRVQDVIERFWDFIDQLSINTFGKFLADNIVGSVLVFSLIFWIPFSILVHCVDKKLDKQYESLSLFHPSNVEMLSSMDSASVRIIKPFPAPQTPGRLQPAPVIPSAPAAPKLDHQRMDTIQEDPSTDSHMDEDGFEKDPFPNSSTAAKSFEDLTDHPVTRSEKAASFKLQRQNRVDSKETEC
PLCb3 inh: human PLC-beta3 inhibitors, primary screen, biochemical, fluorescence. 0.18% of 370,000 active. Purified PLC-beta3, fluorogenic substrate. AID 720704, 2013. inhibition, % at 12.2 µM. 1-phosphatidylinositol 4,5-bisphosphate phosphodiesterase beta-3 (Homo sapiens), Q01970; in the data active = inhibition above about 11%;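 also: 0% = median of compound wells on plate and 100% = full blocker control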
ADAM10 inh: human ADAM10 inhibitors, primary screen, biochemical, QFRET, HTS | AID 720582, 2013 | inhibition, % at 7 µM | recombinant ADAM10, EDANS/DABCYL FRET peptide cleavage, 3 h | Disintegrin and metalloproteinase domain-containing protein 10 (Homo sapiens), O14672 | 0.62% of 370,000 active;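 active = inhibition above a per-campaign cutoff equal to the mean of compounds falling between control-based bounds plus 3 SD, cut at about 20% in these data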;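 also: 0% = DMSO wells while the 100% control is not disclosed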
PLC-gamma1 inh: PLC-gamma1 enzyme inhibitors, primary screen, biochemical, fluorescence, purified enzyme; fluorogenic substrate; inhibition, % at 12.2 µM; 0.84% of 370,000 active; AID 720700, 2013
proKLK7 act: proKLK7 zymogen activators, primary screen, biochemical, fluorescence intensity; Kallikrein-7 (Homo sapiens), P49862; purified proKLK7, EDANS-DABCYL substrate fluorescence; 100% is mature enzyme control, 0% vehicle; activation, % at 7 µM; 0.9% of 370,000 active; AID 652039, 2013;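 active = activation above the mean of all tested compounds plus 3 SD, computed per campaign excluding outliers beyond control limits, cut at about 13% in these data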
PLCg1 ctr: PLC-gamma1 enzyme inhibitors, counter-screen for PLC-beta3 inhibitor project, biochemical, fluorescence; shares compounds with PLC-gamma1 inh; purified PLC-gamma1, fluorogenic substrate; inhibition, % at 12.3 µM; 3.1% of 3,300 active; AID 743258, 2014
PLCb3 confirm: PLC-beta3 inhibitor confirmation, biochemical, fluorescence, purified enzyme. inhibition, % at 12.3 µM. shares compounds with PLC-gamma1 inh. fluorogenic substrate fluorescence. 1% of 3,300 active; in the data active = inhibition above about 11%
* hit, by the source's call; / = no result shown. Rows were chosen to be rich in hits. Some 2.9% of all compounds tested hit in one or more screens of this group. Rule as the data show it, unless noted: active = inhibition above about 9.5%; inactive = the rest.

SMILES | ADAM17 inh | PLCb3 inh | ADAM10 inh | PLC-gamma1 inh | proKLK7 act | PLCg1 ctr | PLCb3 confirm
CC(=O)NS(=O)(=O)c1ccc(NC(=O)C(Sc2ccccc2)c2ccccc2)cc1 (stereo not given) | 3 | 9 | 4 | -2 | -1 | / | /
CC1=C(C(=O)Nc2ccccn2)C(c2ccc(Br)cc2)NC(=S)N1 (stereo not given) | 3 | 5 | -11 | 15* | 0 | -2 | -2
Cc1ccccc1NC(=O)C(C)Sc1nnc(CN2CCCC2)n1Cc1ccccc1 (stereo not given) | 0 | 0 | -16 | 10* | 0 | -5 | -2
COc1ccccc1/C=C/C(=O)OCCN1C(=O)c2ccccc2C1=O | 3 | -4 | -9 | 11* | 0 | -14 | -12
CC(C)NC(=O)N[C@@H]1C[C@@H]2O[C@@H](CO)CC[C@@H]2O[C@@H]1CCc1ccc(-c2ccccc2F)cc1 | -3 | -2 | -6 | -2 | 1 | / | /
O=S1(=O)c2ccc(Br)cc2OC[C@@H](Cc2ccccc2)N1Cc1cn(CCC2OCCO2)nn1 | -4 | -2 | -2 | 0 | 1 | / | /
CNc1ccccc1/C(O)=C(\C#N)C(=O)NCc1cccs1 | -1 | -7 | 2 | -8 | 0 | / | /
CCn1c(=O)n(CC(=O)N2CCCC2)c(=O)c2ccccc21 | -4 | -5 | -9 | -2 | 0 | / | /
O=C(Nc1ccc(F)cc1F)c1c(C(F)(F)F)ccnc1Oc1ccccc1 | 3 | 1 | 10 | 11* | 0 | -5 | 1
O=c1c2[nH]c3ccccc3c2ncn1CCN1CCOCC1 | -4 | 6 | 1 | 9.6* | 0 | 1 | -1
Cc1ccc(-n2cc(CN3CCC(O)(c4ccccn4)CC3)c(-c3ccc(F)cc3)n2)cc1 | 0 | 0 | 15 | 9.8* | 1 | -3 | 1
CCOC(=O)c1c2c(n(Cc3ccccc3)c1C)C(=O)C(=O)c1ccccc1-2 | 0 | 4 | 8 | 17* | -1 | 36* | 11*
COc1ccc2c(c1)OC(=O)CC2c1cc(OC)c(OC)c(OC)c1 (stereo not given) | 4 | 8 | 7 | 11* | 0 | -4 | -11
CN(C)C=Nc1ccc(Cn2cnc3nc4ccc(Cl)cc4cc3c2=O)cc1 | -26 | -42 | -103 | -37 | 0 | / | /
CC(C)C1N=C(NC(=O)OCc2ccccc2)NC1=O (stereo not drawn) (tested in a mixture with another compound) | -3 | -1 | -17 | 6 | 0 | / | /
CC(=O)Nc1ccc(-c2ccnc3c2CC(C)(C(=O)NC(C)C)O3)cc1 (stereo not given) | -7 | -1 | -21 | 12* | 0 | -8 | -1
CC(=O)Nc1c(C)nn(-c2ccc(C)c(C)c2)c1C | 2 | 2 | 5 | 9.6* | 0 | -5 | -2
Cc1cc(C(=O)OCC(=O)NC(C)c2ccc(F)cc2)c(C)o1 (stereo not given) | -1 | -1 | -3 | 0 | 0 | / | /
CO/N=C/NC(=O)c1c(OC)ccnc1Oc1cccc(C(F)(F)F)c1 | -2 | -1 | -3 | 1 | 1 | / | /
COc1cccc(Nc2cc(N3CCOCC3)c3nonc3c2[N+](=O)[O-])c1 | 2 | 3 | -2 | 10* | 0 | 4 | -4
Cn1c(N)c(C(=O)CSc2nc3ccccc3c(=O)n2Cc2ccccc2)c(=O)n(C)c1=O | 2 | 5 | 10 | 11* | -1 | -5 | -4
FC(F)(F)C1=Nc2cccc3cccc(c23)N1 | -2 | 4 | -4 | 13* | 0 | 12* | 10
CCCCCN1CCCCC(NC(=O)c2cccc(C(F)(F)F)c2)C1=O (stereo not given) | -2 | 0 | -3 | -2 | 0 | / | /
CCN(CC(=O)Nc1ccc(NC(C)=O)cc1)C(=O)CSCC(=O)Nc1ccc(C)cc1 | 1 | -1 | 9 | 5 | 0 | / | /
O=C(Nc1ccc(F)cc1)OCCN1C(=O)CCC12CCC(c1ccc(Cl)cc1)CC2 (stereo not given) | 1 | 0 | 1 | 4 | 0 | / | /
SMILES | ADAM17 inh | PLCb3 inh | ADAM10 inh | PLC-gamma1 inh | proKLK7 act | PLCg1 ctr | PLCb3 confirm
Cn1c(SC/C=C/c2ccccc2)nnc1-c1cccnc1 | 1 | 9 | 3 | 12* | -1 | 1 | 1
Cc1ccc(NC(=O)OC2CC3CC2[C@H]2CCCCN2[C@H]3Cc2ccccc2)cc1 (stereo not given in full) | 0 | -1 | 1 | 4 | 0 | / | /
Cc1ccc(/C=N\NC(=O)Cn2c(C)nc3ccccc32)o1 | 1 | 4 | 8 | 9.8* | 1 | -5 | 0
O=C(Nc1ccc(Cl)cc1)Nc1ccc(Cl)c(Cl)c1 | -1 | 0 | 6 | -1 | 0 | / | /
CC(=O)Oc1ccc(/C=N/NS(=O)(=O)c2ccccc2)cc1 | 3 | 11* | -6 | 9 | 0 | -1 | 0
Clc1nnc(Cl)c2c1ncn2Cc1ccccc1 | 2 | 4 | 5 | 11* | 0 | -3 | -1
CCOC(=O)[C@H]1[C@H]2COc3ccccc3[C@@H]2N2C(=O)CNC(=O)[C@@]12C | 4 | 13* | 4 | 7 | 0 | -9 | -2
COC(=O)NCc1ccc(CNC(=O)OC)cc1 | 0 | 6 | 0 | 3 | 0 | / | /
CC(C)(C)C(=O)OCc1cn(-c2ccccc2)nn1 | -2 | 6 | -5 | 11* | 0 | -5 | -3
COc1cc(C(=O)OCn2nnc3ccccc3c2=O)cc(OC)c1OC | -1 | 3 | 1 | 1 | 0 | / | /
COc1ccccc1NC(=O)CN1CCN(CC(=O)Nc2ccc(Cl)c(C(F)(F)F)c2)CC1 | 2 | 5 | 8 | 1 | 0 | / | /
O=C(c1c(F)cccc1F)N1CCCc2ccccc21 | -2 | -9 | 0 | -3 | 0 | / | /
O=[N+]([O-])c1ccc(N2CCCC2)cc1N1CCCC1 | 5 | 4 | 6 | 9.6* | -1 | -5 | -3
O=C1CCCCC(=O)[C@H](O)C[C@H](COCc2ccccc2)O1 | 0 | 2 | -2 | 3 | 0 | / | /
Cc1ccc(S(=O)(=O)NC[C@@H]2C[C@H](c3ccccc3)ON2S(=O)(=O)c2ccc(C)cc2)cc1 | 7 | -3 | 16 | -1 | / | / | /
CC(=O)Nc1ccc(NS(=O)(=O)c2cccc3ccccc23)cc1 | -1 | 1 | 0 | 3 | 0 | / | /
CC(C)=CCc1c(O)cc2c(=O)c3ccc(O)cc3oc2c1O | 4 | -4 | 8 | -2 | 1 | / | /
